The values below come from paper PMC4336329 (PLoS ONE, 2015).

Molecules are shown by their SMILES. In all, about 310,000 compounds went through this assay and about 14,000 (4.5%) showed an effect of 50% or more. The effect is printed as a negative number. The sample holds strong results, similar compounds and a random draw of the others, so the mix is not that of the screen.
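Further: peak tail current of the secondary pulse compared with the same well before compound.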

The target of the assay is human ether-à-go-go-related gene (hERG) potassium channel (human, UniProt Q12809). The assay can be described thus: primary screen, population patch clamp on CHO cells stably expressing hERG; higher = less effect of the substance.
human ether-à-go-go-related gene (hERG) potassium channel, sequence (Q12809 whole entry, looked up): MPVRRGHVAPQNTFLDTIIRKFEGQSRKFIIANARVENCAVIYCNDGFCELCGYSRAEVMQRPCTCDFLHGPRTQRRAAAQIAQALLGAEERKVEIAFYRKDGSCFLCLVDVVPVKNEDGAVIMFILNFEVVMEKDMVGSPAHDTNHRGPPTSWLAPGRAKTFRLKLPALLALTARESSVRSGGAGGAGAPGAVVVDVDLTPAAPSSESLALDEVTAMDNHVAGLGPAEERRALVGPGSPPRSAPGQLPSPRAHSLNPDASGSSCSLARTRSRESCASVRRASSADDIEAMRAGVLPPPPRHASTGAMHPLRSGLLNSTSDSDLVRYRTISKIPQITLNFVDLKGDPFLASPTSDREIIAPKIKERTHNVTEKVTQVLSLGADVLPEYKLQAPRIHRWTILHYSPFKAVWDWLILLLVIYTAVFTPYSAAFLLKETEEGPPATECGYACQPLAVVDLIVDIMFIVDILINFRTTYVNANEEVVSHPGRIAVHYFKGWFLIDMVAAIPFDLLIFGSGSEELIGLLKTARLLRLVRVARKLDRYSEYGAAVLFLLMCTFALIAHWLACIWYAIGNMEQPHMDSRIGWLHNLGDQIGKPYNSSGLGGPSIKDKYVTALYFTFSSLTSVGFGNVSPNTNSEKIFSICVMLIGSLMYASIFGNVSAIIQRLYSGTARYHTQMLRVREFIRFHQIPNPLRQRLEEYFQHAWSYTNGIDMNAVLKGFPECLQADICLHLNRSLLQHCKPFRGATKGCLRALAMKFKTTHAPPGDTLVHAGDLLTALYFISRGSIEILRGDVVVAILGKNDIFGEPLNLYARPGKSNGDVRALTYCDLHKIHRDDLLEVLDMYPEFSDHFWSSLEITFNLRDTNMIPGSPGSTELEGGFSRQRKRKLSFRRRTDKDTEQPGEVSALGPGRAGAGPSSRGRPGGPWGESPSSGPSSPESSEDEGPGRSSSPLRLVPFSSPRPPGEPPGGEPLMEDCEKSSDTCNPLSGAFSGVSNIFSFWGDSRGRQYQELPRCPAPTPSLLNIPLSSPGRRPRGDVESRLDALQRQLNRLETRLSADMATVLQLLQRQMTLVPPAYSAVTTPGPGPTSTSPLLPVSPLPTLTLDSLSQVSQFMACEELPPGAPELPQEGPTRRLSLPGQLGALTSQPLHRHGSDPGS
Regarding `COc1ccc(CSC(=N)N)cc1[N+](=O)[O-].Cl`, the “hERG current change (%, negative = inhibition) at 10uM” value turned out to be -3.72%.

For the compound `COc1ccc2[nH]c(=O)c(CN(CCCN3CCOCC3)C(=O)NCc3ccccc3)cc2c1`, the “hERG current change (%, negative = inhibition) at 10uM” value was 8.39%.

As for `O=C(CN1CCC(NC(=O)Nc2ccc(F)cc2)CC1)Nc1ccccc1[N+](=O)[O-]`, the “hERG current change (%, negative = inhibition) at 10uM” value was -51%.

Take `CC(C)n1cc(CN2CCC(n3nccc3NC(=O)Cc3ccccc3)CC2)cn1`: the “hERG current change (%, negative = inhibition) at 10uM” value was 7.82%.

As to `O=C(NCC1CCCO1)c1cnn2c(C(F)F)cc(C3CC3)nc12` (stereo not drawn), the “hERG current change (%, negative = inhibition) at 10uM” value was -2.7%.

In the case of `COc1cc(CC2(CCc3ccncc3)C(=O)N(C)C(=O)N(C)C2=O)cc(OC)c1OC`, the “hERG current change (%, negative = inhibition) at 10uM” value is given as -8.33%.

`COc1cc2cc(CCOC(=O)c3ccc(C#N)cc3)oc(=O)c2cc1OC`: the “hERG current change (%, negative = inhibition) at 10uM” value is on record as -37.9%.

For `O=c1cc(-c2ccccc2)[nH]c2ccc(F)cc12`, the “hERG current change (%, negative = inhibition) at 10uM” value is listed as 5.52%.

Consider `CCCNC(=O)c1cccc(Cn2nc(C)c(Br)c2C)c1`, for which the “hERG current change (%, negative = inhibition) at 10uM” value was -6.12%.

For the compound `Cc1ccc(CNC(=O)Cn2c([N+](=O)[O-])cnc2C)cc1`, the “hERG current change (%, negative = inhibition) at 10uM” value turned out to be 11.3%.

In the case of `CCCC(c1nnnn1C(C)(C)CC)N1CCN(C(=O)c2ccco2)CC1.Cl` (stereo not drawn), the “hERG current change (%, negative = inhibition) at 10uM” value is -54%.

Regarding `O=C(C1CCCCC1)N1CCC(CO)(Cc2ccccc2Cl)CC1`, the “hERG current change (%, negative = inhibition) at 10uM” value was -15.3%.

As for `O=C(NCCCN1CCN(Cc2ccccc2)CC1)C1CCN(c2nnc(-n3cccc3)s2)CC1`, the “hERG current change (%, negative = inhibition) at 10uM” value is recorded as -48.5%.

With `CN(C1CCCC1)C1CCN(C(=O)CNC(=O)/C=C/c2ccccc2)CC1`, the “hERG current change (%, negative = inhibition) at 10uM” value is recorded as -53.8%.

Take `CCC(C)(C)n1nnnc1C(c1ccccc1OC)N1CCN(C(=O)c2ccco2)CC1` (stereo not drawn): the “hERG current change (%, negative = inhibition) at 10uM” value is recorded as -32.6%.

Consider `CCOC(=O)C1CCN(C(=O)c2cc3c(=O)n4cccc(C)c4nc3s2)CC1`, for which the “hERG current change (%, negative = inhibition) at 10uM” value was -15.5%.

Take `O=C(Nc1cccc(-c2nnc(-c3ccccc3)o2)c1)C1CCCO1` (stereo not drawn): the “hERG current change (%, negative = inhibition) at 10uM” value was -66.5%.

Take `Oc1ccc(N2CCN(c3ncnc4sc5c(c34)CCC5)CC2)cc1`: the “hERG current change (%, negative = inhibition) at 10uM” value was -7.35%.

`O=C(COC(=O)Cc1cccc(C(F)(F)F)c1)NCC1CCCO1` (stereo not drawn): the “hERG current change (%, negative = inhibition) at 10uM” value is 1.46%.

In the case of `Cc1cc(C)n2ncnc2n1`, the “hERG current change (%, negative = inhibition) at 10uM” value is on record as 2.2%.

`C=CCN1C(=O)NC(c2ccccc2)(C(F)(F)F)S/C1=C(\C#N)c1nnc(N2CCOCC2)n1-c1ccccc1` (stereo not drawn): the “hERG current change (%, negative = inhibition) at 10uM” value is given as -19.4%.

As for `COC(=O)c1ccccc1NS(=O)(=O)c1ccc2[nH]c(=O)[nH]c2c1`, the “hERG current change (%, negative = inhibition) at 10uM” value worked out at 16.4%.

`CC(C)Sc1nc(N)c2c3c(sc2n1)CN(C)CC3`: the “hERG current change (%, negative = inhibition) at 10uM” value was determined as -34%.

With `COc1ccc(-n2c(=O)n(Cc3ccccc3)c(=O)c3[nH]cnc32)cc1`, the “hERG current change (%, negative = inhibition) at 10uM” value is given as -17.1%.

On to `Cc1ccc(-n2cc(CNCCN3CCOC3=O)c(-c3cccc(C)c3)n2)cc1`, for which the “hERG current change (%, negative = inhibition) at 10uM” value is listed as -69.1%.

On to `CCn1ccnc1CN1CCC(n2nccc2NC(=O)c2ccccc2OC)CC1`, for which the “hERG current change (%, negative = inhibition) at 10uM” value is listed as -69.9%.

With `CC1(C)CC(=O)C2=C(C1)Oc1ncn(CCO)c(=N)c1C2c1ccccc1` (stereo not drawn), the “hERG current change (%, negative = inhibition) at 10uM” value is -35.3%.

In the case of `Cc1ccc(C)c(-c2ccc(=O)n(Cc3cccc(Br)c3)n2)c1`, the “hERG current change (%, negative = inhibition) at 10uM” value was 10.7%.

Take `CCOC(=O)C1(Cc2ccccc2)CCCN(Cc2ccc(OCCO)cc2)C1` (stereo not drawn): the “hERG current change (%, negative = inhibition) at 10uM” value is -1.04%.

As for `CCc1ccc(OCC(O)CN2CCN(c3ccccn3)CC2)cc1.Cl` (stereo not drawn), the “hERG current change (%, negative = inhibition) at 10uM” value was -67.4%.

Turning to `COc1ccccc1C(=O)C1CCCN(Cc2cccc3nccnc23)C1` (stereo not drawn), the “hERG current change (%, negative = inhibition) at 10uM” value is -67.4%.

Turning to `COc1ccc(C(=O)Nc2ccnn2C2CCN(Cc3cnn(C)c3)CC2)cc1`, the “hERG current change (%, negative = inhibition) at 10uM” value came out at 6.81%.

Consider `O=C(Nc1ccon1)C(Sc1ccccc1)c1ccccc1` (stereo not drawn), for which the “hERG current change (%, negative = inhibition) at 10uM” value is given as -8.32%.

Take `Cc1c(NC(=O)c2cccc(F)c2)c(=O)n(-c2ccccc2)n1C`: the “hERG current change (%, negative = inhibition) at 10uM” value is on record as 20.5%.

In the case of `CCN(CC)CCCOC(=O)C(c1ccccc1)c1ccccc1.Cl`, the “hERG current change (%, negative = inhibition) at 10uM” value was -56.5%.

`CC(=O)n1nc(-c2cccnc2)nc1N`: the “hERG current change (%, negative = inhibition) at 10uM” value is -7.75%.

For the compound `CC1(C)Cc2c(C#N)c(NCCO)nc(-c3ccco3)c2CO1`, the “hERG current change (%, negative = inhibition) at 10uM” value is -4.23%.

Regarding `C/C(=C/c1ccccc1)C(=O)N1CCN(c2ccccc2)CC1`, the “hERG current change (%, negative = inhibition) at 10uM” value was -16.2%.

For `COc1ccc(CCNC(=O)c2cnccn2)cc1`, the “hERG current change (%, negative = inhibition) at 10uM” value is recorded as 10.8%.

Consider `O=C(COc1ccccc1-c1ccccc1)N/N=C/c1ccncc1`, for which the “hERG current change (%, negative = inhibition) at 10uM” value amounted to -26.2%.

`CC(=O)Nc1ccc(S(=O)(=O)N(C)CC(=O)OCC(=O)N(C)C2CCS(=O)(=O)C2)cc1` (stereo not drawn): the “hERG current change (%, negative = inhibition) at 10uM” value is given as 18.8%.

For the compound `Cc1ccsc1C(=O)N1CCC(CO)(Cc2ccccc2)CC1`, the “hERG current change (%, negative = inhibition) at 10uM” value was 17.6%.

Take `CC(NC(=O)C(=O)NCc1cccs1)c1ccccc1` (stereo not drawn): the “hERG current change (%, negative = inhibition) at 10uM” value was 16.9%.

On to `Cc1cc(NCCCN2CCOCC2)n2ncc(-c3ccc(Cl)cc3)c2n1`, for which the “hERG current change (%, negative = inhibition) at 10uM” value was 0.66%.

In the case of `O=S(=O)(Nc1ccncc1)c1cc(Cl)c(Cl)cc1Cl`, the “hERG current change (%, negative = inhibition) at 10uM” value is recorded as 0.0869%.

As to `N#Cc1ccccc1NC(=O)CSc1ccc([N+](=O)[O-])cn1`, the “hERG current change (%, negative = inhibition) at 10uM” value is reported as 13.1%.

As to `Clc1cccc(C2Nc3cccc4cccc(c34)N2)c1Cl`, the “hERG current change (%, negative = inhibition) at 10uM” value is on record as 16.2%.

`Cc1ccc(CNC(=O)CCC2CCCN(Cc3cc4ccccc4o3)C2)o1` (stereo not drawn): the “hERG current change (%, negative = inhibition) at 10uM” value is -69.2%.
